Screening data from PubChem.
Sampled rows, rich in hits. Any-hit rate of the full collection: about 4.5%.
PfHsp90 set2: inhibits growth of yeast expressing Plasmodium falciparum Hsp90; 0.32% of 310,000 active; inhibition, % at 9.4 µM; S. cerevisiae expressing PfHsp90, BacTiter-Glo ATP, 48 h; yeast lacking PDR1 and PDR3 efflux regulators; AID 504621;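 active = every replicate shows inhibition above about 80%, whatever the replicate mean, limit read from the data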;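 note: 0% = DMSO neutral controls and 100% = 20 µM radicicol positive controls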
SKKanGAS inh: SKKanGAS growth inhibition | S. pyogenes SKKanGAS, kanamycin growth, BacTiter-Glo, 6 h | inhibition, % at 7.5 µM | 1.3% of 300,000 active | AID 1662;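 active = mean replicate score, as percent of positive control median, at least 50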;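 note: strain carries kanamycin resistance gene driven by streptokinase promoter and grows in 40 µg/ml kanamycin; loss of luminescence reflects streptokinase promoter inhibition or plain growth inhibition; 0% = median of DMSO wells and 100% = positive control at its reference dose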
NALP3 yeast inh: blocks the NALP3 inflammasome reconstituted in yeast. Yeast reconstituted NLRP3/ASC/caspase-1, beta-gal luminescence, 24 h. inhibition, % at 10 µM. 0.39% of 330,000 active;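 active = inhibition of 50% or more; inactive = inhibition below 50%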;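 note: plate controls were induced DMSO wells for no effect and uninduced yeast grown without galactose for full effect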
tim10-1 inh: tim10-1 yeast growth inhibition; S. cerevisiae tim10-1 ts strain growth, BacTiter-Glo, 24 h; inhibition, % at 20 µM; 2.2% of 330,000 active; AID 463190;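 active = inhibition of at least 40%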;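 note: mutant grown at 25 °C; 0% = DMSO wells with yeast and 100% = wells holding no yeast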
TIM10 inh: inhibits growth of TIM10 yeast strain; inhibition, % at 10 µM; S. cerevisiae TIM10 strain growth, BacTiter-Glo luminescence, 24 h; 1.4% of 330,000 active;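 active = inhibition of 40% or more at the single tested concentration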;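 note: wild-type TIM10 isogenic control strain grown at permissive 25 °C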
tim23-1 inh: tim23-1 yeast growth inhibition; S. cerevisiae tim23-1 growth, BacTiter-Glo luminescence, 24 h; inhibition, % at 20 µM; 1.3% of 330,000 active;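 active = growth inhibition of the mutant yeast at or above 50%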;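 note: temperature-sensitive mutant grown at 25 °C; plate controls were DMSO-treated mutant yeast for no effect and medium wells lacking yeast for full effect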
tim10-1 confirm: confirmation of tim10-1 mutant yeast growth inhibitors; shares compounds with tim10-1 inh; inhibition, % at 20 µM; AID 463213; 56% of 7,400 active; S. cerevisiae tim10-1 ts strain growth, BacTiter-Glo, 24 h;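 active = inhibition of yeast growth at or above a set limit in either of two repeat tests at 20 µM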;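 note: tim10-1 mutant grown at permissive 25 °C to find synthetic lethal compounds; 0% = DMSO yeast wells and 100% = medium wells without yeast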
Numbers without * were called inactive; . = no result given.

SMILES | PfHsp90 set2 | SKKanGAS inh | NALP3 yeast inh | tim10-1 inh | TIM10 inh | tim23-1 inh | tim10-1 confirm
O=C1c2ccccc2S(=O)(=O)c2cc(C(=O)N3CCN(c4ccc(Cl)cn4)CC3)ccc21 | 6 | 22 | 24 | 44* | 20 | 47 | 42*
O=S(=O)(c1ccc2c(c1)OCCO2)N1C[C@@H]2C[C@H]1CN2S(=O)(=O)c1c(F)cccc1F | 9 | . | 2 | 14 | -2 | 21 | .
Cc1cccc(NC(=S)NNC(=O)c2ccc(Br)o2)c1 | 19 | 2 | 25 | 26 | 28 | 12 | .
COc1ccc(-c2nnc3c4ccccc4c(C)nn23)cc1 | . | 18 | 14 | 49* | 10 | 43 | 26
CC(=O)Nc1ccc2c(c1)Cc1c-2cc(Br)c(N)c1Br | 5 | . | . | . | . | . | .
Cn1nnnc1NCc1ccccc1F | -30 | 0 | 10 | 3 | -4 | -1 | .
Cc1nc(-c2ccccn2)sc1C(=O)Nc1ccc(Cl)c(Cl)c1 | 5 | 23 | 18 | 47* | 35 | -3 | 29*
C/C(=C\C(=O)c1ccccc1)NNc1nc2ccccc2s1 | -13 | 28 | -16 | 55* | 34 | 34 | 39*
O=C(Nc1ncc2c(n1)CC(c1cccc(Cl)c1)CC2=O)c1ccco1 (centres undefined) | -5 | -6 | 13 | 41* | 4 | 31 | 32*
CN(C(=O)COC(=O)COc1ccc(Cl)cc1Cl)c1c(N)n(Cc2ccccc2)c(=O)[nH]c1=O | -6 | 0 | 4 | 2 | -2 | 8 | .
Nc1c(N2CCN(c3ccccc3)CC2)c2ccccc2oc1=O | 2 | -7 | 4 | 49* | 11 | 27 | 27*
COc1ccc(/C=C(\NC(=O)c2ccccc2)C(=O)N/N=C/c2sccc2C)cc1 | -1 | -10 | 13 | 51* | 19 | -1 | 2
COc1nc(SC)nc(Cl)c1Cc1ccc(OC(C)C)cc1 | -11 | 1 | 18 | 0 | -17 | 11 | .
COc1ccc(OC)c(S(=O)(=O)ON2C(=O)c3ccccc3C2=O)c1 | -25 | -1 | 11 | 13 | -1 | 12 | .
Cc1ccccc1N1CCN(C2CCCN(C(=O)c3cnsn3)C2)CC1 (centres undefined) | 5 | -4 | 11 | 12 | 3 | 10 | .
COC(=O)c1cc(NC(=O)CN2C(=O)C(=O)N(C3CCCC3)C2=O)cc(C(=O)OC)c1 | -25 | . | 8 | 5 | 8 | 6 | .
CCSc1nncn1/N=C/c1ccc(OC)c(OC)c1 | -30 | -5 | 0 | -4 | -11 | -5 | .
CC1CC(=O)N(CC(=O)Nc2cccc(F)c2)c2ccccc2S1(=O)=O (centres undefined) | 1 | -13 | 8 | 10 | 3 | 9 | .
COc1ccc(C(=O)OCC(=O)Nc2cc(C)on2)c(OC)c1OC | 1 | 1 | -1 | 85* | -3 | 7 | -7
S=c1[nH]nc(-c2ccco2)n1/N=C/c1cccc(Cl)c1Cl | -53 | 18 | 28 | 41* | 32 | 36 | 33*
C=CCC(=O)N1CCC(n2nccc2NC(=O)CCOc2ccccc2)CC1 | 20 | -9 | 11 | -12 | 4 | -10 | .
Cc1ccc2sc(N(CCCN(C)C)C(=O)c3ccc(S(=O)(=O)N(C)Cc4ccccc4)cc3)nc2c1C | 15 | 40 | 38 | 54* | 29 | 12 | 12
CC(=O)SC1CC(=O)N(c2ccc(C(C)(C)C)cc2)C1=O (centres undefined) | -1 | 4 | 22 | 55* | 36 | 43 | 53*
COc1ccc(-c2cc(=O)n(-c3ccc([N+](=O)[O-])cc3)[nH]2)cc1 | 49 | 25 | 17 | 50* | 29 | 28 | 38*
COc1ccc2c(c1)CC/C(=C\c1ccc(OC)c(Cn3nc(C)cc3C)c1)C2=O | . | 17 | 16 | 40* | 14 | 13 | 11
SMILES | PfHsp90 set2 | SKKanGAS inh | NALP3 yeast inh | tim10-1 inh | TIM10 inh | tim23-1 inh | tim10-1 confirm
CCOc1ccc(C(OC(=O)c2ccco2)C(=O)NCc2ccc(C)cc2)cc1 (centres undefined) | -46 | -6 | -6 | 43* | -9 | 23 | 12
CC1(c2ccc(OC(F)F)cc2)NC(=O)N(CC(=O)Nc2ccc(OC(F)F)cc2)C1=O (centres undefined) | -6 | -2 | 1 | -9 | 10 | 4 | .
O=C1C=C(c2cccc(Cl)c2)C[C@@H](c2ccc(Cl)cc2)C1 | -15 | . | 3 | 2 | 10 | 39 | .
Cc1ccc(S(=O)(=O)/C(C#N)=C/c2c[nH]c3ccccc23)cc1 | -7 | -3 | 9 | 49* | 30 | 35 | 24
O=C(Nc1cccnc1Cl)C1CCCN(c2ncnc3c2nc2n3CCCCC2)C1 (centres undefined) | -5 | 1 | 20 | 14 | 4 | 14 | .
Clc1ccc(Cn2cc(/C=N/n3cnnc3)c3ccccc32)c(Cl)c1 | -17 | 42 | 13 | 19 | -2 | 20 | .
COc1ccc(/C(N)=N/OC(=O)CCc2ccccc2)cc1 | -12 | 5 | 19 | 26 | 33 | 49 | .
CC(=O)c1cccc(NC(=O)COC(=O)CCNS(=O)(=O)c2ccccc2)c1 | 50 | . | 16 | 3 | 3 | 10 | .
CCNC(=S)NN=C1CCC(C(C)(C)C)CC1 (centres undefined) | 6 | 2 | 16 | 28 | -2 | 15 | .
COc1ccc(N2CCC(CNC(=O)Nc3ccccc3)C2)cc1 (centres undefined) | -6 | 7 | 14 | 41* | 14 | 24 | 33*
COc1ccc(-c2cc(C(=O)NCCc3ccc(S(N)(=O)=O)cc3)c3ccccc3n2)cc1 | . | 20 | 2 | 7 | 2 | -15 | .
COc1ccc2cc(C3=CCCC3(C)C(=O)O)ccc2c1 (centres undefined) | -19 | . | . | . | . | . | .
Cc1ccccc1NC(=S)N1CCC(C(=O)c2ccc(F)cc2)CC1 | 10 | -1 | 5 | 42* | 12 | 8 | 6
Clc1cc(/C=N\NC2=NCCN2)cc(Cl)n1 | . | -2 | 7 | 0 | 26 | 0 | .
CC1CN(S(=O)(=O)c2cc(C(=O)N3CCCCC3C)ccc2Cl)CC(C)O1 (centres undefined) | 9 | . | -13 | 10 | 17 | 14 | .
COc1ncccc1C(=O)NC1CCCc2c1cnn2-c1ccc(C)c(C)c1 (centres undefined) | -9 | 8 | -53 | 52* | 28 | 34 | 15
NNC(=O)c1cn2ccccc2n1 | -20 | -5 | 7 | 2 | 10 | 4 | .
CCC(CO)Oc1cc(NC(=O)Cc2ccccc2F)c2ncn(C(C)C)c2c1 (centres undefined) | -19 | . | 13 | -2 | -11 | 4 | .
Cc1cc(O)ccc1N/C=C(\C#N)c1nc2ccccc2o1 | 19 | -1 | 14 | -1 | 3 | -10 | .
